The values below come from PubChem BioAssay (EPA / NIEHS).

Assay [1] concerns the target Cellular tumor antigen p53 (Homo sapiens) (UniProt P04637). Briefly: TOX21_p53_BLA_p2_ratio: Tox21 HCT-116 p53 Agonism Beta-lactamase Assay, Ratio, Phase 2 (AID 2283592). In outline:
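DMSO-normalized, positive-direction endpoint derived from the 460 nm/530 nm FRET ratio in HCT116 p53 beta-lactamase reporter cells exposed 16 h at 37C and loaded with CCF4-AM for 2 h.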

The nature of assay [2]: TOX21_p53_BLA_p3_viability: Viability Assessment in the Tox21 HCT-116 p53 Agonism Beta-lactamase Assay, Phase 3 (AID 2283593).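 Note: cells exposed to compound for 16 h before reading.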 In short, it runs like this: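 Cellular ATP was quantified by CellTiter-Glo luminescence, read after 30 min at room temperature. Beforehand, HCT116 cells (4000/well) received compound 5 h post-seeding, 217-fold diluted from DMSO, then incubated 16 h at 37C.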

Assay [3] concerns the target Cellular tumor antigen p53 (Homo sapiens) (UniProt P04637). Briefly: TOX21_p53_BLA_p3_ratio: Tox21 HCT-116 p53 Agonism Beta-lactamase Assay, Ratio, Phase 3 (AID 2283596). In short, it runs like this: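 Cells were seeded at 4000/well, rested 5 h at 37C, then dosed with DMSO compound solutions (217-fold dilution) for 16 h. CCF4-AM substrate was loaded for 2 h at room temperature, and the 460/530 nm emission ratio was fitted for gain of signal versus DMSO.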

The target is the same in assay [4]. The experiment in a line: TOX21_p53_BLA_p5_ratio: Tox21 HCT-116 p53 Agonism Beta-lactamase Assay, Ratio, Phase 5 (AID 2283599). In outline: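 Beta-lactamase reporter ratio (blue 460 nm over green 530 nm, 405 nm excitation) after 2 h CCF4-AM loading, in HCT-116 cells exposed 16 h at 37 C to compounds pinned at 217-fold dilution. Increases relative to DMSO baseline scored.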

Assay [5] can be described thus: TOX21_p53_BLA_p5_viability: Viability Assessment in the Tox21 HCT-116 p53 Agonism Beta-lactamase Assay, Phase 5 (AID 2283600). In outline:
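Here cell health was gauged by ATP levels in wells holding 4000 cells, each treated 16 h with DMSO-delivered compounds at 217-fold dilution; reduced luminescence marked toxicity.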

Assay [6] addresses Cellular tumor antigen p53 (Homo sapiens) (UniProt P04637). The experiment in a line: TOX21_p53_BLA_p4_ratio: Tox21 HCT-116 p53 Agonism Beta-lactamase Assay, Ratio, Phase 4 (AID 2283601). In outline: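 Signal is the blue/green (460nm/530nm) ratio of cleaved versus uncleaved CCF4-AM substrate, read after 2 h substrate loading. Cells were HCT116 carrying the p53-responsive beta-lactamase reporter, dosed 16 h at 37C, 5% CO2; CellTiter-Glo measured in parallel.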

A short description of assay [7]: TOX21_p53_BLA_p4_viability: Viability Assessment in the Tox21 HCT-116 p53 Agonism Beta-lactamase Assay, Phase 4 (AID 2283597).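 Note: hits lower the luminescence signal meaning cytotoxicity.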 In outline: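 In this multiplexed secondary endpoint, HCT116 cells (4000 per well, compound at 5 h, 16 h treatment) received CellTiter-Glo after the beta-lactamase read. Luminescence after 30 min RT reflects ATP, and falling signal marks cytotoxicity.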

Values joined by “and” are separate entries in the source; they are usually repeats but may differ in a detail not shown here. Equal values may be shown once. Results filed as inconclusive are left out. The source holds several records for some structures; these can differ, active in one and inactive in another. Active and inactive are the calls of the source. Rule for the calls: active = hit-call score of the fitted dose curve at least 0.9, where 1 is the maximum; inconclusive = response in the unintended direction; inactive = score below 0.9.

Sequence of Cellular tumor antigen p53 (Homo sapiens) (P04637 whole entry, looked up): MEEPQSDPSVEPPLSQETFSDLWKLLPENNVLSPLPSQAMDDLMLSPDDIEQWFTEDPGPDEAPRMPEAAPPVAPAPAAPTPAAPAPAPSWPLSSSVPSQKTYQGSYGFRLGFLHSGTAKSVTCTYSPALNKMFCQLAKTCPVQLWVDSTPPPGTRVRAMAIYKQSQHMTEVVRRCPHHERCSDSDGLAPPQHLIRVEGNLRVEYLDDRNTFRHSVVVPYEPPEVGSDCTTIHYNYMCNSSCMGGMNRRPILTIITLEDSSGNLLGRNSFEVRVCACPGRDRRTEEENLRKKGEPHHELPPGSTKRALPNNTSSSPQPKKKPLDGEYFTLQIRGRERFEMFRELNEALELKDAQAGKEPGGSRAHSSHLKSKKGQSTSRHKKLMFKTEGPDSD

As usually defined, the AC50 is the concentration at which the activity in the assay is half-maximal. `O=C1OC2(c3cc(Br)c(O)c(Br)c3Oc3c2cc(Br)c(O)c3Br)c2c(Cl)c(Cl)c(Cl)c(Cl)c21`: the AC50 was 16.8 µM (active) in assay [1]; 48.3 µM (active) and 20.9 µM (active) in assay [2]; 50.7 µM (active) in assay [3]; 50.2 µM (active) in assay [4]; 48.7 µM (active) and 26.5 µM (active) in assay [6]. Besides, the result in assay [1], in assay [3], in assay [4] and in assay [5] was inactive.
`O=C(O)c1snc(Cl)c1Cl`: the outcome in assay [1], in assay [2], in assay [3], in assay [7], in assay [4] and in assay [5] was inactive. The result in assay [6] was inactive.
On to `C=C(C)C(=O)Nc1ccc(Cl)c(Cl)c1`, for which the AC50 was 60.6 µM (active) in assay [1], 56.1 µM (active) in assay [3], 74.7 µM (active) in assay [4] and 68 µM (active) in assay [6]. For the same compound, the outcome in assay [1], in assay [2], in assay [3], in assay [7], in assay [4] and in assay [5] was inactive. In addition, in assay [6], the result was inactive.
As to `OCCN1CCNCC1`, the outcome in assay [1], in assay [3], in assay [7], in assay [4], in assay [5] and in assay [6] was inactive. The AC50 in assay [2] was 82.8 µM (active).
For `Cc1ccc(C(=O)c2cc(O)c(O)c([N+](=O)[O-])c2)cc1`, the AC50 in assay [1] is 14.6 µM (active); in assay [2] it was 46.1 µM (active); in assay [7], 46.1 µM (active); in assay [4], 71.3 µM (active); in assay [6] it was 49.6 µM (active). Further, the result in assay [1], in assay [2], in assay [3], in assay [7], in assay [4] and in assay [5] was inactive. Also, the outcome in assay [6] was inactive.
On to `CCC(=O)OCc1ccccc1`, for which the outcome in assay [1], in assay [2], in assay [3], in assay [7], in assay [4] and in assay [5] was inactive. Besides, the result in assay [6] was inactive.
As to `CN(C)C(=N)N=C(N)N`, the outcome in assay [1], in assay [2], in assay [3], in assay [7], in assay [4] and in assay [5] was inactive. In assay [6], the result was inactive.
On to `CNCCCC12CCC(c3ccccc31)c1ccccc12`, for which the AC50 in assay [1] was 85.8 µM (active); in assay [2] it was 70.4 µM (active); in assay [7], 62.7 µM (active) and 36.6 µM (active); in assay [4] it was 90.1 µM (active); in assay [5], 70.2 µM (active); in assay [6] it was 87 µM (active). Also, the outcome in assay [1], in assay [2], in assay [3], in assay [4], in assay [5] and in assay [6] was inactive.
Take `CC(C)(N)CO`: the outcome in assay [1], in assay [2], in assay [3], in assay [7], in assay [4] and in assay [5] was inactive. In addition, the outcome in assay [6] was inactive.
For `COC(=O)Cc1cccc2ccccc12`, the result in assay [1], in assay [2], in assay [3], in assay [7], in assay [4] and in assay [5] was inactive. Moreover, the outcome in assay [6] was inactive.
`NC(=O)NC1NC(=O)NC1=O` (stereo not drawn): the outcome in assay [1], in assay [2], in assay [3], in assay [7], in assay [4] and in assay [5] was inactive. Also, the outcome in assay [6] was inactive.
Regarding `BrC1CCC(Br)C(Br)CCC(Br)C(Br)CCC1Br` (stereo not drawn), the AC50 in assay [1] is 53.1 µM (active) and 45.9 µM (active); in assay [2], 15.1 µM (active); in assay [3], 65.6 µM (active) and 38.4 µM (active); in assay [7] it was 40.1 µM (active) and 19.6 µM (active); in assay [6], 63.7 µM (active) and 50.3 µM (active). Also, the outcome in assay [2], in assay [4] and in assay [5] was inactive.
For the compound `Cc1ccc(O)c(C(C)(C)C)c1`, the AC50 was 68.4 µM (active) in assay [1]; 36.7 µM (active) in assay [2]; 46.1 µM (active) and 52.5 µM (active) in assay [7]; 60.5 µM (active) and 67.9 µM (active) in assay [4]; 42.9 µM (active) in assay [5]; 72.2 µM (active) and 68.5 µM (active) in assay [6]. The result in assay [1], in assay [2] and in assay [5] was inactive.
Regarding `CC(=O)Nc1ccc(CC(=O)O)cc1`, the result in assay [1], in assay [2], in assay [3], in assay [7], in assay [4] and in assay [5] was inactive. In addition, in assay [6], the outcome was inactive.
Regarding `CCCC(=O)c1cc(O)c(O)cc1O`, the outcome in assay [1], in assay [2], in assay [3], in assay [7], in assay [4] and in assay [5] was inactive. In addition, the outcome in assay [6] was inactive.
For the compound `O=C(Cl)c1cccc(C(=O)Cl)c1`, the AC50 in assay [1] was 46.1 µM (active). Besides, the result in assay [1], in assay [2], in assay [3], in assay [4], in assay [5] and in assay [6] was inactive.
Regarding `CCCC/C=C\CCCCCCCCCC=O`, the outcome in assay [1], in assay [2], in assay [3], in assay [7], in assay [4] and in assay [5] was inactive. In addition, the result in assay [6] was inactive.
With `C=C(C)[C@@H]1CC[C@@H](C)C[C@@H]1O`, the result in assay [1], in assay [2], in assay [3], in assay [7], in assay [4] and in assay [5] was inactive. For the same compound, the outcome in assay [6] was inactive.
Take `O=C(O)Cc1cccc2ccccc12`: the result in assay [1], in assay [2], in assay [3], in assay [7], in assay [4] and in assay [5] was inactive. Besides, the outcome in assay [6] was inactive.
Turning to `O=Nc1ccc(Nc2ccccc2)cc1`, the concentration at half-maximal activity (AC50) in assay [1] was 46 µM (active) and 46.3 µM (active); in assay [2], 67 µM (active); in assay [7], 85.3 µM (active) and 75.2 µM (active); in assay [4] it was 77.5 µM (active) and 46.3 µM (active); in assay [6], 76.2 µM (active) and 63 µM (active). For the same compound, the call in assay [2] and in assay [5] was inactive.
On to `CC(C)(C)c1cc(CCC(=O)NN)cc(C(C)(C)C)c1O`, for which the outcome in assay [1], in assay [2], in assay [3], in assay [7], in assay [4] and in assay [5] was inactive.
For `NC(N)=NC(=O)c1nc(Cl)c(N)nc1N`, the result in assay [1], in assay [2], in assay [3], in assay [7], in assay [4] and in assay [5] was inactive. Besides, the result in assay [6] was inactive.
For `CCCCCCCCCCCCN(CCCCCCCCCCCC)CCCCCCCCCCCC`, the result in assay [1], in assay [2], in assay [3] and in assay [7] was inactive.
For `COCCCOc1ccnc(CS(=O)c2nc3ccccc3[nH]2)c1C` (stereo not drawn), the result in assay [1], in assay [2], in assay [3], in assay [7], in assay [4] and in assay [5] was inactive. For the same compound, the result in assay [6] was inactive.
